NTMT1 inhibitor: inhibitors of human N-terminal methyltransferase NTMT1. Q9BV86. NTMT1 MTase-Glo SAH luminescence, purified enzyme. Potency, µM (highest dose often 114 µM), for the others: at the top dose activity change, negative = inhibition, usual class: inhibitors. 2.5% of 59,000 active. AID 1645870;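 also: potency is read from the fitted curve at half-maximal effect; plate controls were DMSO vehicle for no effect and no enzyme for full effect; nearly all actives have a fitted effect of over 65% in size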
Target sequence (Q9BV86 whole entry, looked up): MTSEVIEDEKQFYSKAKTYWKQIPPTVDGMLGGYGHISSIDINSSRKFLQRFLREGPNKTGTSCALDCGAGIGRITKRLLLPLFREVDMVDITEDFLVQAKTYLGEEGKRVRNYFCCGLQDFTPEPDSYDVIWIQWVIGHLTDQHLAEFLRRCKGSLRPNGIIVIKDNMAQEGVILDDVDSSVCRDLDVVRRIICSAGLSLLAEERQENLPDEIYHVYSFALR
GPR32 ag: activates human resolvin D1 receptor GPR32; O75388; CHO-K1 GPR32 beta-arrestin PathHunter luminescence, 90 min; zero percent set by DMSO-only wells; activation, % at 76.9 µM; 2.5% of 48,000 active; AID 1346428;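 active = activation of at least 60% and not above a set upper limit, about 1 call in 100 departs from these limits; inconclusive = activation of 40% to 60%, or above that upper limit; inactive = activation under 40%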; also: 0% is about no effect
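Beta-arrestin recruitment read-out: luminescence from complemented beta-Gal in CHO-K1 GPR32 PathHunter cells, measured 1 h after detection reagent at ambient temperature following 90 min compound exposure at 37 °C; DMSO served as basal (EC0) control.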
FH mod: Identification of activators of human fumarate hydratase by quantitative high-throughput screening. 0.22% of 54,000 active. AID 1347055, 2019. Potency, µM (top dose mostly 79.9 µM), without a hit: top-dose activity change, negative = inhibition, actives largely listed as inhibitors. FH coupled MDH/diaphorase resazurin fluorescence, 15 min; also: potency is read from the fitted curve at half-maximal effect; % is scaled to controls: 0 for no effect and ±100 for the full control effect; the screen sought activators but most active calls are inhibition curves; nearly all actives have a fitted effect of over 45% in size
Target sequence (P07954 whole entry, looked up): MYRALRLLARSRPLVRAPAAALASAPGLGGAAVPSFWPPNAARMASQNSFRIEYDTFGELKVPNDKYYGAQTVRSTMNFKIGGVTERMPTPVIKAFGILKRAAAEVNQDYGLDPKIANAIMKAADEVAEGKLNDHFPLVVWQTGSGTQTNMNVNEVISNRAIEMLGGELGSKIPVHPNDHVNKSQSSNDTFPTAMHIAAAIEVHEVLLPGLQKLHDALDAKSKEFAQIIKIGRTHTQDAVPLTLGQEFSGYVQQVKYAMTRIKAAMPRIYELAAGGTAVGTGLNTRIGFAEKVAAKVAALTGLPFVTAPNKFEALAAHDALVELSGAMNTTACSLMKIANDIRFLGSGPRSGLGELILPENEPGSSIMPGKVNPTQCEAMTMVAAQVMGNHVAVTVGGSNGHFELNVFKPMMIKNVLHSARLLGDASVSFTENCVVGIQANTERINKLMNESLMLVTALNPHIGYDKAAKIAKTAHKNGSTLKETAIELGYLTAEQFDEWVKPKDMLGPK
HTT-AS promoter: activates huntingtin-antisense promoter activity. HEK293 HTT-AS promoter firefly luciferase reporter, 24 h; response scale: percent change from vehicle, -100% = no light. Potency, µM (series often up to 57.5 µM), for the others: at the highest dose activity change, positive = activation, usual class: activators. 0.24% of 48,000 active. AID 1508624; also: potency is read from the fitted curve at half-maximal effect; nearly all actives have a fitted effect of over 55% in size
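Firefly luciferase readout (Dual-Glo, 10 min RT) after 24 h, 37 °C compound exposure (final up to 57.5 uM) of HEK293 reporter cells cultured 24 h beforehand; PTC124 at 50 uM final as control inhibitor; activity scaled vehicle 0%, zero RLU -100%.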
HTT prom inh: inhibits huntingtin promoter activity; HEK293 HTT promoter firefly luciferase reporter, 24 h; Potency, µM (series often up to 57.5 µM), for the others: top-dose activity change, negative = inhibition, most hits filed as inhibitors; 0.93% of 48,000 active; AID 1508623; also: potency is read from the fitted curve at half-maximal effect; nearly all actives have a fitted effect of over 50% in size
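Quantitative HTS used concentration series of up to 57.5 uM final on HEK293 luciferase reporter cells, 24 h at 37 degrees C. Readout was Dual-Glo firefly luminescence.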
Numbers without * were called inactive; ? = inconclusive; . = no result shown; ! = a repeat was not active; [ ] = dose if it differs, or a comment. Hits are enriched below; roughly 4.7% of the tested compounds scored in any of these assays. Unless noted, calls follow the shape of the dose curve; as a rule, active = well fitted curve in the direction sought with a large enough effect; inconclusive = small, poorly fitted or top-dose-only effect, or another doubt; inactive = no such curve, though single readings can be large; an effect the other way counts as inactive or inconclusive.

SMILES	NTMT1 inhibitor	GPR32 ag	FH mod	HTT-AS promoter	HTT prom inh
Cc1cccc(C(=O)Nc2sc3c(c2C(=O)Nc2ccccc2)CCC3)c1	-4.7%	-10.7	1.9%	-12.5%	-8.4%
Cc1ccc(NC(=O)c2c(NC(=O)C(F)(F)F)sc3c2CCCCC3)cc1	-24.5%	61.6*	?	-94.5%	1.41µM*
c1ccc(N2CCN(c3ncnc4c3nc3n4CCCCC3)CC2)cc1	-14.9%	?	-4.9%	-53.5%	?
Cc1cccc(-c2nc(CN3CCCC(C(=O)NCCc4ccc(Cl)cc4)C3)c(C)o2)c1 (centres undefined)	-2.2%	49.3	?	-46.4%	31.6µM*
COC(=O)Nc1nc2ccc(C(=O)c3ccccc3)cc2[nH]1	30.4µM*!	0.5	-6.0%[53.3 µM]	-13.6%	-14.4%
Cc1ccc(S(=O)(=O)Nc2cnccc2C(=O)Nc2nc(-c3ccccc3F)cs2)cc1	-18.8%	.	.	.	.
COC(=O)[C@]1(C)CCC[C@@]2(C)C(=O)CC[C@H]3C(=O)C=C(CC[C@@H]21)C3O (some centres undefined)	2.1%[29.8 µM]	.	2.7%[53.3 µM]	.	.
CC(Cc1cccc(C(F)(F)F)c1)NCCOC(=O)c1ccccc1 (centres undefined)	6.1%[57.5 µM]	63.4*	1.7%[53.3 µM]	-5.9%	2.2%
Cc1cc(NC(=O)CCNS(=O)(=O)c2ccc3c(c2)CCCC(=O)N3)ccc1Br	-0.5%	100.4*	-13.7%	-16.5%	-28.0%
Cc1ccc(C)c(Cn2c(=O)n(-c3ccccc3)c(=O)c3c4c(sc32)CCCC4)c1	4.3%	-15.2	1.5%	-16.2%	-11.8%
C=C1CCC2[C@@](C)(C=O)CCC[C@]2(C)[C@H]1CC/C(C)=C/CO (some centres undefined)	?	.	-4.2%	.	.
Cc1ccc2nc(NC3=NC(c4[nH]ncc4Cl)C4=C(CCCC4=O)N3)oc2c1 (centres undefined)	12.3%	.	.	.	.
Cc1cc(Cl)ccc1NC(=O)Cn1nc(C)c2c(C)n(-c3ccccc3)nc2c1=O	50.1µM*	-17.6	-7.4%	-23.5%	-18.9%
COc1cccc(NS(=O)(=O)c2ccc3[nH]cc(C(=O)NC4CCCCC4)c(=O)c3c2)c1	5.3%	103.4*	?	-48.3%	?
Cc1ccccc1OCC(O)Cn1c(=N)n(CCN2CCCCC2)c2ccccc21 (centres undefined)	?	19.7	-0.3%	-29.0%	?
COC(=O)c1ccc(OCC2c3cc(OC)c(OC)cc3CCN2C(=O)c2cccc(C)c2)cc1 (centres undefined)	11.8%	-9.6	-20.5%	-36.9%	-53.8%
CC(Cc1ccc(O)c(O)c1)(NN)C(=O)O (centres undefined)	13.6µM*!	.	-12.5%[53.3 µM]	-11.2%	3.4%
COc1ccc(CCNC(=O)Cn2cc(S(=O)(=O)Cc3ccc(F)cc3)c3ccccc32)cc1OC	10.1%	-10.8	-20.1%	-27.2%	-24.0%
COc1cccc(CNC(=O)Cn2nc(-c3ccc(Cl)cc3)ccc2=O)c1	-1.1%	76.2*	1.3%	-10.4%	-2.0%
O=C(Nc1ccc(Br)cc1)C1CCCN(S(=O)(=O)c2ccc(Br)s2)C1 (centres undefined)	-7.2%	81.9*	1.9%	-25.5%	-14.9%
CCn1nnc2cc(C(=O)Nc3cccc(C)c3C)ccc21	10.7%	6.3	0.1%	-1.5%	0.6%
Fc1cccc(CNc2ncnc3ccc(-c4ccc5c(c4)OCO5)cc23)c1	2.3%	.	.	.	.
COc1cccc(C(=O)NCC(c2ccc3c(c2)OCO3)N2CCOCC2)c1 (centres undefined)	5.0%	-20.1	-16.4%	-14.3%	-4.5%
CC(=O)Nc1sc2c(c1-c1ccc(N(C)C)cc1)CCNC2	14.1µM*	.	.	.	.
Cc1cccc(CNC(=O)CN2C(=O)CCn3nc(-c4cn(C)c5ccccc45)cc32)c1	-20.7%	107.3*	-4.2%	-23.8%	-16.2%
SMILES	NTMT1 inhibitor	GPR32 ag	FH mod	HTT-AS promoter	HTT prom inh
CCCSc1ncc(Cl)c(C(=O)Nc2c(C(=O)c3ccc(F)cc3)oc3ccccc23)n1	10.0%	-3.4	-2.4%	-8.2%	-11.3%
C=C1C(=C/C=C2\CCC[C@]3(C)[C@@H]([C@H](C)/C=C/[C@@H](O)C4CC4)CC[C@@H]23)C[C@@H](O)C[C@@H]1O	-6.9%[57.5 µM]	106.8*	-19.3%[53.3 µM]	-22.8%	-11.3%
Cc1ccc(S(=O)(=O)Nc2ccc(OC(F)(F)F)cc2C(=O)Nc2nc(-c3ccccc3)cs2)cc1	-2.7%	.	.	.	.
COCCCNc1ncnc2c1c(-c1ccccc1)cn2-c1ccc(C)c(Cl)c1	13.5%	-11.6	-27.8%	-6.9%	-15.9%
COC(=O)C1=CO[C@@H](O[C@@H]2O[C@H](CO)[C@@H](O)[C@H](O)[C@H]2O)[C@@H]2[C@@H](C)[C@@H](O)C[C@H]12	10.5%[29.8 µM]	.	18.1%[53.3 µM]	.	.
Cc1ccsc1/C=C/C1=NCCCN1C	12.6µM*	2.6	3.4%[53.3 µM]	2.1%	8.0%
Cc1cccc(CNC(=O)CCCN2C(=O)CCn3nc(-c4cn(C)c5ccccc45)cc32)c1	-4.5%	-7.9	2.1%	-22.7%	0.0%
CCOC(=O)c1sc2ccccc2c1S(=O)(=O)N1CCN(c2cccc(C)c2C)CC1	-7.2%	-5.9	-15.4%	-26.4%	-5.8%
COc1cc2ncnc(Nc3ccc(NC(=O)c4ccccc4)cc3)c2cc1OC	15.6%	.	-8.6%	.	.
COc1cc(Cl)c(NC(=O)CN(C)S(=O)(=O)c2ccc3c(c2)CCCC(=O)N3)c(OC)c1	9.4%	66.9*	-16.4%	-29.0%	?
CCOc1ccc(CCNC(=O)c2ccc3[nH]c(C)c(C)c3c2)cc1	-20.7%	72.4*	?	-19.1%	-20.8%
O=C(Nc1cccc2c(=O)cc(-c3nn[nH]n3)oc12)c1ccc(OCCCCc2ccccc2)cc1	17.8µM*	93.6*	?	-31.1%	?
C[C@H](N)C(=O)N[C@@H](Cc1ccc(O)cc1)C(=O)N1CCC[C@H]1C(=O)NCC(=O)N[C@@H](CCCCN)C(=O)N[C@@H](Cc1ccccc1)C(N)=O	12.4%[12.6 µM]	.	1.3%[13.5 µM]	.	.
Cc1c(-c2cccc(NC(=O)Nc3ccccc3)c2)nc2ncccn12	-7.2%	95.9*	-9.5%	3.2%	9.7%
COc1ccc(C(=O)NCCc2sc(-c3cccc(F)c3)nc2C)cc1	-7.2%	67.2*	-12.8%	-16.1%	-25.9%
COc1ccc(CC(=O)NCCc2sc(-c3cccc(F)c3)nc2C)cc1	-19.1%	98.0*	-4.6%	-29.7%	?
COc1ccc(CNc2nc3c(c(=O)n(C)c(=O)n3C)n2Cc2ccccc2Cl)cc1	2.0%	-12.7	1.6%	0.9%	-13.4%

High-throughput results: PubChem, National Center for Advancing Translational Sciences (NCATS)
